From PubChem BioAssay
The list is not random: actives were taken first. Their share in the collection is about 18%.
TDP1 cell CPT: growth inhibition of DT40 Tdp1-/-;hTDP1 cells with camptothecin (screen for TDP1 inhibitors) | chicken DT40 Tdp1-/-;hTDP1 cells + 20 nM CPT, ATP luminescence, 48 h | Potency, µM (series often up to 46.2 µM), actives largely listed as inhibitors | hit rate 12% among 420,000; also: nearly all actives have a fitted effect of over 55% in size
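Cell growth measured by CellTiter-Glo luminescence after a minimum 48 h, 37 C compound exposure with 20 nM CPT in Tdp1-knockout DT40 cells stably expressing hTDP1, seeded 400/well; qHTS titration format.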
VP16 counter: inhibits Gal4-VP16 luciferase reporter, ROR gamma counter-screen; hit rate 3.5% among 310,000; Potency, µM (highest dose often 53.6 µM), most hits filed as inhibitors; AID 2546; Drosophila S2 Gal4-VP16 UAS-luciferase, luminescence, 20 h;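 also: Gal4-VP16 expression switched on by copper sulfate through the metallothionein promoter; nearly all actives have a fitted effect of over 50% in size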
TDP1 cell noCPT: qHTS for Inhibitors of human tyrosyl-DNA phosphodiesterase 1 (TDP1): qHTS in cells in absence of CPT; DT40 Tdp1-/- hTDP1 cells, no CPT, ATP luminescence, 48 h; hit rate 15% among 420,000; AID 686978, 2013; Potency, µM (doses to about 46.2 µM), actives largely listed as inhibitors; also: nearly all actives have a fitted effect of over 55% in size
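Growth of hTDP1-complemented DT40 Tdp1-knockout cells is measured by ATP luminescence after at least 48 hr compound exposure at 37 °C, with DMSO substituting for the 20 nM CPT used in the parallel screen.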
LDHA block: LDHA (human) enzyme inhibition; purified LDHA, NADH/diaphorase-resazurin fluorescence; stronger effect = lower value; activity change, % (values are at about 110 or 230 µM); hit rate 0.15% among 480,000; in the data active = activity change below about -30%; inconclusive = mostly about -25% to -30%
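Resorufin fluorescence (ex540/em590), read at 0 and 20 min after diaphorase/resazurin addition, reports the NADH left after a 5 min room-temperature reaction of 2 nM human LDH5 with 0.06 mM NADH and 0.2 mM pyruvate.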
IL-1B inflam inh: inflammasome signaling inhibition, IL-1 beta readout | THP-1 LPS/ATP IL-1B secretion, AlphaLISA, 16 h; stronger effect = lower value | hit rate 4.7% among 360,000 | activity change, % at 57.5 µM; in the data active = activity change below about -50%; inconclusive = mostly about -30% to -49%
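THP-1 cells pretreated 1 hr with compounds (up to 57.5 uM final), then stimulated with LPS (250 ng/mL final) plus ATP (1.25 mM final); secreted IL-1B measured by AlphaLISA after 16 hr, decreased signal indicating inhibition.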
RORgamma inh: inhibitors of mouse ROR gamma transcriptional activity; Drosophila S2 Gal4-RORgamma UAS-luciferase reporter, 20 h; Potency, µM (top dose mostly 53.6 µM), actives largely listed as inhibitors; hit rate 5.4% among 310,000; AID 2551; also: nearly all actives have a fitted effect of over 60% in size
Target sequence (P51450 whole entry, looked up, the tested form may be a part): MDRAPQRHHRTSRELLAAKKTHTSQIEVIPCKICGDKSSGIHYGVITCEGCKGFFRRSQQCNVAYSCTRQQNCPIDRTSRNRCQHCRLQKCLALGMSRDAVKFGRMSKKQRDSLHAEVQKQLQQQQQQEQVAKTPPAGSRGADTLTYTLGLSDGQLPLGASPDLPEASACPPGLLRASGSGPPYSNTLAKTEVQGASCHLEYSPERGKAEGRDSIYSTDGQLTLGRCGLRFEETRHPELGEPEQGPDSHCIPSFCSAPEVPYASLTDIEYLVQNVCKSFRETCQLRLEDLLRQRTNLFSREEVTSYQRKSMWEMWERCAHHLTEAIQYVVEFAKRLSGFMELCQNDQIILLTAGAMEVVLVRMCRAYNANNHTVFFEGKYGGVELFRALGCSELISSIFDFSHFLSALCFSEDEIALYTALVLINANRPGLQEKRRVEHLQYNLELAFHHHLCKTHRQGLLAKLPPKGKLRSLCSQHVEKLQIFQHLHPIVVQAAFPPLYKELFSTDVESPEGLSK
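ROR gamma transcriptional activity was tracked as Gal4-UAS luciferase output in stably transfected Drosophila Schneider cells, with compound added 1 hr before 700 uM copper sulfate induction and a 20 hr ambient-temperature incubation.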
Hits are given with their value; – = inactive; ? = inconclusive; · = no result shown; ! = not active in a repeat. Unless noted, calls follow the shape of the dose curve; as a rule, active = well fitted curve in the direction sought with a large enough effect; inconclusive = small, poorly fitted or top-dose-only effect, or another doubt; inactive = no such curve, though single readings can be large; an effect the other way counts as inactive or inconclusive.

SMILES	TDP1 cell CPT	VP16 counter	TDP1 cell noCPT	LDHA block	IL-1B inflam inh	RORgamma inh
CC(C)N(C(=O)CN1CC=C(c2c[nH]c3ccccc23)CC1)C(C)C	·	·	·	–	·	·
O=C(CC1CCCCC1)c1c(O)c2ccccc2oc1=O	18µM	?	?	–	–	–
Cc1ccc(-c2nc3ccccc3c(=O)n2-n2cccc2)cc1	16µM	–	12µM	–	–	–
CC(Cc1ccccc1)N(C)C (stereo unspecified)	·	–	·	–	·	–
COC(=O)C1=C(c2ccc(S(C)(=O)=O)cc2)C[C@@H]2CC[C@H]1N2C(=O)N1CCCC1	–	·	–	–	–	·
O=C(CN1C(=O)CN=C(c2ccccc2)c2ccccc21)Nc1cccc(C(F)(F)F)c1	?	·	?	–	·	·
Clc1ccc(C2=CCC[C@H]3CC[C@@H]2N3)cn1	–	–	–	·	·	–
O=C(N/N=C/c1c(O)n(Cc2ccco2)c(=O)[nH]c1=O)c1ccccc1	–	–	–	–	–	?
O=NN(c1ccccc1)c1ccccc1	·	–	·	·	·	–
Cc1ccc2nc(-c3ccc(CN4CCC(n5c(=O)[nH]c6ccccc65)CC4)cc3)c(-c3ccccc3)nc2c1	8.2µM	·	11.6µM	–	-73.9	·
COC(=O)C1=C(c2ccc(S(C)(=O)=O)cc2)C[C@@H]2CC[C@H]1N2C(=O)N1CCCCC1	–	·	–	–	–	·
CCOC(=O)[C@]12Cc3cc(C)ccc3[C@H]1N(C(C)C)C(=O)c1ccccc12	10.3µM	·	6.51µM	–	-113.1	·
COc1cccc(C(=O)C2CCCN(Cc3cccc(C)n3)C2)c1 (stereo unspecified)	18.4µM	14.1µM	16.4µM	–	–	?
CCOC(=O)C(O)(c1ccc(NC(=S)NC(=O)c2ccc(Cl)cc2Cl)cc1)C(F)(F)F (stereo unspecified)	?	10µM	26µM	–	?	6.3µM
CC[C@@]1(C(=O)OC)N[C@H](CN(C)C(=O)c2ccc(C(C)(C)C)cc2)[C@@H]2C(=O)N(Cc3ccccc3)C(=O)[C@@H]21	?	·	16µM	–	–	·
C[C@@H]1O[C@@H](O[C@H]2CC[C@@H](O[C@H]3[C@H](O)C[C@H](c4ccc5c(c4O)C(=O)C4=C(C5=O)[C@@]5(O)C(=O)C[C@](C)(O[C@H]6CC[C@H](O[C@H]7C=CC(=O)[C@H](C)O7)[C@H](C)O6)C[C@@]5(O)C=C4)O[C@@H]3C)O[C@H]2C)C=CC1=O	·	–	·	·	·	0.5µM
O=C1c2ccccc2-n2nnc(-c3ccccc3)c2C2c3ccccc3CCN12 (stereo unspecified)	16.4µM	·	7.31µM	–	–	·
CCCCn1c(O)c(/C=C2/C=CC=N2)c(=O)[nH]c1=O	18µM	–	4.1µM	–	–	?
COc1ccc(OC)c(-n2c(O)c(/C=C3\C(C)=Nc4ccccc43)c(=O)[nH]c2=O)c1	–	–	–	–	?	–
CN1CCN(c2ccc(NC=C(C#N)C#N)cc2)CC1	·	·	·	–	·	·
COC(=O)C1=C(c2ccc(F)cc2OCc2ccccc2)C[C@@H]2CC[C@H]1N2C(=O)NCc1ccc(Br)cc1	?	·	15µM	–	-60	·
Cn1c(=O)oc2cc(S(=O)(=O)N3CCc4ccccc43)ccc21	?	–	–	–	–	–
CS(=N)(=O)CC[C@@H](N)C(=O)O (stereo partly specified)	·	–	·	·	·	–
CC(C)CCCC1(C)C=Cc2c(O)c3c(c(CCC(C)C)c2O1)OC12C(CC4CC1C(C)(C)OC2(CCC(C)C(=O)O)C4O)C3=O (stereo unspecified)	–	–	–	·	·	–
COc1cc(C(c2c(C)[nH]n(-c3ccccc3)c2=O)c2c(C)[nH]n(-c3ccccc3)c2=O)cc(OC)c1OC	–	–	?	–	-78	–
COC(=O)C1=C(c2ccc(OC(F)(F)F)cc2)C[C@@H]2CC[C@H]1N2C(=O)NCc1ccc(F)cc1	18µM	·	21µM	–	–	·
Cc1ccccc1NC(=O)Cc1nc(COC(=O)c2cc([N+](=O)[O-])ccc2N)cs1	–	–	?	–	–	–
COc1cc(CN2C(=O)NC(=O)C3(Cc4cc(C)ccc4N(C)C3)C2=O)cc(OC)c1 (stereo unspecified)	?	–	0.0103µM	–	–	–
CC(C)c1ccc(C(=O)N2CCCC(c3cc(C(=O)Nc4ccccc4Cl)no3)C2)cc1 (stereo unspecified)	15µM	·	5.8µM	–	–	·
